Drawing on PubChem BioAssay, this text covers composite z-score and z-score for 18 molecules.

The source made the active and inactive calls.

The test system of assay [1] is Plasmodium falciparum Sir2 (PF13_0152, Sir2A). Nature of the assay: pfSir2 binders on small-molecule microarrays, primary screen, biochemical, small-molecule microarray, 635 nm fluorescence (AID 1098).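 Also: score merges spot fluorescence intensity with its signal-to-noise ratio.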 The settings on record: small-molecule microarray binding, fluorescence 635 nm; higher = more signal.
Assay [2] in a line: small-molecule microarray binders of probe aDKK1, primary screen, biochemical, biotinylated probe, 635/667 nm fluorescence (AID 1099).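 Also: score merges 667nm spot fluorescence with signal to noise across triplicate slides; reference of the scale not given here.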 The settings on record: higher = more signal.
Assay [3] in a line: small-molecule microarray binders of probe aCHRDL2, primary screen, biochemical, biotinylated probe, 635/667 nm fluorescence (AID 1100). The settings on record: higher = more signal.
A short description of assay [4]: splicing luciferase reporter signal modulators, primary screen, spliceosome inhibition project, cell-based, HEK293, splice +/- reporter (AID 1101).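 Also: HEK293 cells carrying a splicing-competent luciferase reporter gene; test concentration not given here.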 The settings on record: luminescence, 24 h, higher = more signal, called active from +8 up or from −8 down.
In assay [5] the target is Fibroblast growth factor 10 (Homo sapiens) (UniProt O15520). Kind of assay: FGF10 binders on small-molecule microarrays, primary screen, biochemical, small-molecule microarray, 635 nm fluorescence (AID 1102). The settings on record: FGF10 binding, fluorescence 635 nm, higher = more signal.
For assay [6], the system named is glycogen synthase kinase-3 (GSK3A per assay name; protocol says GSK3B). Kind of assay: GSK3 binders on small-molecule microarrays, primary screen, biochemical, small-molecule microarray, 635 nm fluorescence, GSK3A (AID 1103). Also: the record names both GSK3A and GSK3B. The settings on record: small-molecule microarray binding, fluorescence 635 nm; higher = more signal.
In assay [7] the target is Epidermal growth factor receptor (Homo sapiens) (UniProt P00533). Kind of assay: EGFR binders on small-molecule microarrays, primary screen, biochemical, small-molecule microarray, 635 nm fluorescence (AID 1104).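 Also: score merges 667 nm emission intensity with spot signal to noise over triplicate slides.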 The settings on record: EGFR binding, higher = more signal.
The target of assay [8] is Follistatin-related protein 3 (Homo sapiens) (UniProt O95633). Nature of the assay: FSTL3 binders on small-molecule microarrays, primary screen, biochemical, small-molecule microarray, 635 nm fluorescence (AID 1105).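 Also: score merges emission near 667 nm and signal to noise per printed spot across three slides.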 The settings on record: FSTL3 binding, higher = more signal.
Assay [9] addresses Dickkopf-related protein 1 (Homo sapiens) (UniProt O94907). Kind of assay: DKK1 binders on small-molecule microarrays, primary screen, biochemical, small-molecule microarray, 635 nm fluorescence scan (AID 1106).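 Also: score merges emission near 667 nm with signal to noise over three replicate slides.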 The settings on record: DKK1 binding, higher = more signal.
Assay [10] concerns Inhibin beta A chain (activin A). Nature of the assay: INHBA (activin A) binders on microarrays, primary screen, biochemical, small-molecule microarray, 635 nm fluorescence scan (AID 1107).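 Also: mouse activin A protein probed at 4.33 µg/mL on printed slides; score merges bound-protein fluorescence near 667 nm with spot signal-to-noise.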 The settings on record: small-molecule microarray binding, higher = more signal.

Sequence of Dickkopf-related protein 1 (Homo sapiens) (O94907 whole entry, looked up): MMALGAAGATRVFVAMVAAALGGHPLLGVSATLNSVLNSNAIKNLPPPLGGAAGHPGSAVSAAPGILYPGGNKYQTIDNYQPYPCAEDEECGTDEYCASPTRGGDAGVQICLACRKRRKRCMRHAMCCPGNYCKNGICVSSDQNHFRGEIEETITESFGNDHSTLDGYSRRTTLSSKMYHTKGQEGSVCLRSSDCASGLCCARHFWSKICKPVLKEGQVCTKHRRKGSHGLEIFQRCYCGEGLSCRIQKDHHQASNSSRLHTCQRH
Sequence of Follistatin-related protein 3 (Homo sapiens) (O95633 whole entry, looked up): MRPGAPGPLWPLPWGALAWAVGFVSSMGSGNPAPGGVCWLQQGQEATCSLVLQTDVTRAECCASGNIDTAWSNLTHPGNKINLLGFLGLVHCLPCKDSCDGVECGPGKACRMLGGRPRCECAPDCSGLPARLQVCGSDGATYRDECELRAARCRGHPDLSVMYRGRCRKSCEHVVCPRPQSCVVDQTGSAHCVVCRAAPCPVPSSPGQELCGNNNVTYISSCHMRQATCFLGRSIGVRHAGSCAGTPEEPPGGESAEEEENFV
Sequence of Fibroblast growth factor 10 (Homo sapiens) (O15520 whole entry, looked up): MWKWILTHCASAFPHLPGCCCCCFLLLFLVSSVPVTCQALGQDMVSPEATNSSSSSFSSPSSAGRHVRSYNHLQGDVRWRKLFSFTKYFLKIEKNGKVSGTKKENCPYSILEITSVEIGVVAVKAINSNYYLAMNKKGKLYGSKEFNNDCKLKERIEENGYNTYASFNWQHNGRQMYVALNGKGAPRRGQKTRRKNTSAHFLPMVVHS
Sequence of Epidermal growth factor receptor (Homo sapiens) (P00533 whole entry, looked up): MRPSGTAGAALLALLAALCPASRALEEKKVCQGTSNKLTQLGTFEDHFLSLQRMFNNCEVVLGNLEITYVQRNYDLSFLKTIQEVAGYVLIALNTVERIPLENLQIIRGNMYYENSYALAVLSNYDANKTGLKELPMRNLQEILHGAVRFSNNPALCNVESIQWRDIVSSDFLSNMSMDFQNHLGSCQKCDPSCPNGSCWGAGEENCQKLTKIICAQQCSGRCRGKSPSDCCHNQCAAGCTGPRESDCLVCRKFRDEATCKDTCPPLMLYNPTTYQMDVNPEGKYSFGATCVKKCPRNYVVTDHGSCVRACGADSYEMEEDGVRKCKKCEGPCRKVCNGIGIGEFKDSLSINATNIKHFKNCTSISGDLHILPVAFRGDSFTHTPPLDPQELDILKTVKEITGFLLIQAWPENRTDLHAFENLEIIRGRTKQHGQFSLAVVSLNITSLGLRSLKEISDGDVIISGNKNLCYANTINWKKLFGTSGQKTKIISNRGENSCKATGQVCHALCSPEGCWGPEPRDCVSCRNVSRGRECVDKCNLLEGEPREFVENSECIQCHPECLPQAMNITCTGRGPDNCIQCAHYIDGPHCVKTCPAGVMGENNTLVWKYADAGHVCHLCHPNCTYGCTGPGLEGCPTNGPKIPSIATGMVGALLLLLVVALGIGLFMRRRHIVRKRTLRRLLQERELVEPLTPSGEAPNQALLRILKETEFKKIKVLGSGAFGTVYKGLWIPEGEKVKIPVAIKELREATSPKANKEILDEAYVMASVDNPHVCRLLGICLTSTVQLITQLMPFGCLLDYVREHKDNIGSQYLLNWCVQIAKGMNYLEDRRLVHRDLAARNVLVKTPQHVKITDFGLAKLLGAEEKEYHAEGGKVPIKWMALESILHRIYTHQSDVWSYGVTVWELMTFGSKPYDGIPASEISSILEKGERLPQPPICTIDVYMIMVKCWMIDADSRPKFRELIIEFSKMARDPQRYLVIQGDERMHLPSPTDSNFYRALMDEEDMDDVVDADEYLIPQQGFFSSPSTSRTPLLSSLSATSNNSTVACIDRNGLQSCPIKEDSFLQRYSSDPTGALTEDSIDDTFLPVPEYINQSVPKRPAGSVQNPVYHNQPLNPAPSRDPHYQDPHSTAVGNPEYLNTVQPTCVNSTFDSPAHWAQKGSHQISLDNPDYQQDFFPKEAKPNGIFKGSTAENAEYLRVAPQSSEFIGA

In the case of `COc1cc2c(cc1O)C(c1ccc(CN3CCCC3)cc1)N(Cc1cc3c(cc1Br)OCO3)CC2` (stereo not given), the composite z-score in [1] is -0.115; in [2] it was -0.106; in assay [3] it was -0.097; in assay [5] it was 0.41; in [6], -0.237; in assay [7] it was -0.186. Moreover, the results for the composite z-score in assay [8], in [9] and in assay [10] were 0.583, -0.367 and 0.992, respectively. For the same molecule, the z-score in [4] is 0.373 (inactive).

For the molecule `CS(=O)(=O)CCOC(=O)C1=CC(c2ccc(CO)cc2)=CC(C2CC2)N(Cc2sc3ccccc3c2Cl)C=C1C(=O)OCCS(C)(=O)=O` (stereo not given), the composite z-score stood at 0.677 in assay [1]; 0.251 in assay [2]; 0.365 in assay [3]; 0.686 in assay [5]; 0.519 in [6]; 0.645 in assay [7]. Besides, the composite z-score in assay [8] came to 1.21; in [9], 0.334; in assay [10], 1.63. Besides, the z-score in assay [4] was 2.53 (inactive).

With `CC(C)=C1C(=O)C(c2ccccc2)=C2CN3C(=O)N(CCc4ccccc4)C(=O)[C@]3(Cc3ccc(C(F)(F)F)cc3)[C@H]21`, the composite z-score in assay [1] was 1.04; in assay [2], 1.18; in [3] it was 1.3; in assay [5] it was -0.649; in assay [6] it was -0.0628; in assay [7], -1.22. The composite z-score in [8] is 0.13; in assay [9], -1.7; in assay [10], 0.877. Also, the z-score in assay [4] was 0.0205 (inactive).

As for `[N-]=[N+]=NCc1ccccc1C[C@@]1(C(N)=O)N=C(c2ccc(OCCCO)cc2)O[C@@H]1c1ccccc1`, the composite z-score in assay [1] is 1.15; in assay [2], 0.67; in [3], 1.04; in assay [5], 0.001; in assay [6], -0.238; in assay [7], -0.892. Also, the results for the composite z-score in assay [8], in [9] and in [10] were -0.443, -1.38 and 0.389, respectively. The z-score in assay [4] is -1.01 (inactive).

`C=CC[C@]1(C(=O)N2CCCCC2)N=C(c2ccc(OCCCO)cc2)O[C@H]1c1ccccc1CN=[N+]=[N-]`: the composite z-score in assay [1] worked out at 1.21; in assay [2] it was 0.258; in assay [3] it was 0.622; in assay [5], 1.21; in assay [6], 1.31; in assay [7], 0.128. Also, the values for the composite z-score in assay [8], in assay [9] and in assay [10] were 0.922, 0.263 and 0.851, respectively. In [4], the z-score was -0.234 (inactive).

For `C#CCN(Cc1ccccc1Br)[C@H](/C=C/c1ccccc1)[C@@H](O)Cc1ccccc1`, the composite z-score in assay [1] is -0.699; in [2], 0.12; in [3], 0.857; in assay [5], -0.636; in assay [6], -0.705; in assay [7], -1.45. In addition, the composite z-score in assay [8] was -1.21; in [9], -1.42; in [10], 1.35. Moreover, in assay [4], the z-score is -1.51 (inactive).

`NC(=O)NCC#Cc1ccc2c(c1)[C@]1(C(=O)N2)[C@H](c2ccccc2OCCO)N2[C@H](c3ccccc3)[C@H](c3ccccc3)OC(=O)[C@H]2[C@@H]1C(=O)O`: the composite z-score is 1.27 in assay [1]; -0.103 in [2]; 0.435 in assay [3]; -0.0931 in assay [5]; -0.397 in [6]; -0.218 in [7]. The composite z-score is -0.085 in assay [8], -0.266 in assay [9] and 0.894 in assay [10]. Further, the z-score in assay [4] was -0.724 (inactive).

Consider `COc1ccc([Si](C)(C)[C@@H]2[C@@H](CCO)O[C@]3(C(=O)N(Cc4ccccc4)c4ccc(N5CCOC5=O)cc43)[C@H]2C)cc1`, for which the composite z-score is 1.54 in [1]; 0.0274 in assay [2]; -0.0546 in assay [3]; 0.24 in assay [5]; 0.624 in assay [6]; 0.254 in assay [7]. The composite z-score in assay [8] amounted to 0.637; in [9], 0.406; in assay [10] it was 0.729. Further, in assay [4], the z-score was -1.64 (inactive).

For `COc1ccc(CCNC(=O)[C@@]2(Sc3ccc(C)cc3)CC(=O)N(Cc3ccccc3C(F)(F)F)[C@@H]2c2ccc(CO)cc2I)cc1`, the composite z-score is 1.09 in assay [1]; -0.0552 in assay [2]; 1.08 in [3]; -1.06 in [5]; -0.404 in [6]; -1.24 in assay [7]. For the same molecule, the composite z-score in [8] was -1.64; in assay [9] it was -1.14; in assay [10], 0.67. Also, in assay [4], the z-score is -1.14 (inactive).

On to `CC[C@@H]1O[Si](C(C)C)(C(C)C)c2c1cc(-c1cc(C)c(OC)c(C)c1)nc2-c1ccc(Oc2ccccc2)cc1`, for which the composite z-score in assay [1] is -0.551; in assay [2], 0.825; in [3], -0.0144; in assay [5], 0.0008; in assay [6], -0.732; in [7], -0.451. Besides, the figures for the composite z-score in [8], in assay [9] and in [10] were -0.452, -0.497 and 0.135, respectively. Further, the z-score in assay [4] is -0.166 (inactive).

With `CCCC=C(CCC)[C@@H](NS(=O)(=O)CC12CCC(CC1=O)C2(C)C)c1ccc(C(=O)OC)cc1` (stereo not given in full), the composite z-score in assay [1] was 0.765; in assay [2], 0.615; in assay [3], 0.143; in assay [5] it was 0.5; in assay [6] it was 0.233; in assay [7] it was 0.273. Moreover, the composite z-score in [8] is 0.337; in [9], 0.336; in assay [10] it was -0.0344. Further, in assay [4], the z-score is -0.422 (inactive).

As to `C=C[C@H]1C(C(=O)OCC)=CC[C@@H](c2ccccc2)N1S(=O)(=O)c1ccc(C)cc1`, the composite z-score in assay [1] was determined as 1.05; in assay [2], 0.158; in assay [3] it was 0.587; in [5], 0.922; in assay [6] it was 1.3; in assay [7], 0.224. Moreover, the composite z-score in assay [8] amounted to 1.11; in [9], 0.0288; in [10], 1.34. In [4], the z-score was -2.78 (inactive).

As to `CCOC(=O)C1=C[C@@H](C(C)C)N(S(=O)(=O)c2ccc(C)cc2)[C@H]1c1ccc(C(F)(F)F)cc1`, the composite z-score in assay [1] was found to be 0.794; in assay [2] it was 0.374; in assay [3] it was 0.703; in assay [5], 0.896; in assay [6] it was 0.898; in assay [7] it was 0.593. For the same molecule, the composite z-score in assay [8] was found to be 1.39; in [9] it was 0.441; in assay [10] it was 0.372. Moreover, in assay [4], the z-score was 0.317 (inactive).

For `CCCNC(=O)[C@@]1(Sc2ccc(C)cc2)CC(=O)N(C2Cc3ccccc3C2)[C@@H]1c1ccc(CO)cc1I`, the composite z-score was 0.401 in assay [1]; 0.551 in assay [2]; 0.7 in [3]; -0.189 in assay [5]; -0.0794 in assay [6]; -0.172 in assay [7]. In addition, the results for the composite z-score in assay [8], in [9] and in assay [10] were -0.268, -0.236 and 1.04, respectively. Further, in assay [4], the z-score is -0.272 (inactive).

`C=C(COC)/C(=C/C[C@H](OC(=O)c1ccncc1)c1ccccc1OCCO)c1cc(C(=O)OC)ccc1OC`: the composite z-score in [1] was 0.515; in assay [2] it was -0.0213; in [3], -0.331; in [5], 1.25; in assay [6], 0.684; in [7], 0.0709. The composite z-score in [8] stood at 1.33; in assay [9], 0.242; in [10] it was 1. Besides, the z-score in assay [4] was -0.0627 (inactive).

Turning to `CC(C)N1CC=CC23O[C@@H]4C=CCCOC(=O)C4[C@H]2C(=O)N(CCCO)[C@@H]3C1=O` (stereo not given in full), the composite z-score in assay [1] is 0.415; in [2], -0.137; in assay [3], 0.0009; in assay [5], -0.264; in assay [6], -0.322; in assay [7], -1.07. For the same molecule, the composite z-score in [8] was -0.317; in assay [9], -0.183; in assay [10], 0.864. The z-score in [4] was -1.38 (inactive).

On to `COc1ccc([Si](C)(C)[C@H]2[C@H](CC(=O)N(CCO)Cc3ccccc3)O[C@@]3(C(=O)N(C)c4c(Br)cc(C)cc43)[C@@H]2C)cc1`, for which the composite z-score is 0.827 in [1]; -0.0876 in [2]; -0.356 in [3]; 0.968 in [5]; 0.691 in [6]; 1.19 in assay [7]. Also, the composite z-score was 1.18 in [8], 0.766 in assay [9] and 0.611 in [10]. In addition, the z-score in assay [4] is -1.34 (inactive).

As to `CC(=O)NCCCC[C@@H]1NC(=O)[C@@H]2C[C@H](C(=O)NCCCCCN)[C@H](c3cccc(OCCO)c3)N2C1=O`, the composite z-score in assay [1] came out at 1.05; in assay [2] it was 0.681; in assay [3], 0.0358; in assay [5], 1.24; in assay [6] it was 0.533; in assay [7], 0.504. The results for the composite z-score in [8], in [9] and in assay [10] were 1.33, 0.823 and 0.488, respectively. In assay [4], the z-score was -1.29 (inactive).
